# Source: PMC7862700, “An all-to-all approach to the identification of sequence-specific readers for epigenetic DNA modifications on cytosine”
# Key:
# Experiment in all cases: DAPPL (digital affinity profiling via proximity ligation, sequencing); 10 mM Tris-HCl pH 7.5, 50 mM NaCl, 1 mM DTT, 4% glycerol, room temperature, 30 min; GST-TFs on glutathione beads, 16-mer random dsDNA library, 0.1% formaldehyde crosslink after washing; high values mean tight binding
# FLI1 = target: T1, FLI1 (Homo sapiens, UniProt Q01543 1-452); details: protein: recombinant; tags: N-terminal GST; dsDNA, one strand shown
# T1 sequence: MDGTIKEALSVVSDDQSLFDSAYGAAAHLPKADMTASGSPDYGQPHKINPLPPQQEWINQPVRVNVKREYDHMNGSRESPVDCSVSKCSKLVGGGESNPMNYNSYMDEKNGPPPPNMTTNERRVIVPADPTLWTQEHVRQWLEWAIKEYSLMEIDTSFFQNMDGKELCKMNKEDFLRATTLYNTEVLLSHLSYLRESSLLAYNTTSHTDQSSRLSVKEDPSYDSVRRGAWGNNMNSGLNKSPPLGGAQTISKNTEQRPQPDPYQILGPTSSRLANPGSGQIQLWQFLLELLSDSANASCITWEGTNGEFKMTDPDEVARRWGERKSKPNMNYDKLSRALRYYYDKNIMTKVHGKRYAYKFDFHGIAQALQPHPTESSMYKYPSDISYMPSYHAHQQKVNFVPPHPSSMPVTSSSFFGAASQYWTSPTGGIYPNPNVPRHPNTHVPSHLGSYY
# How it was run: (§1)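 Each value of binding signal is a hexamer's read frequency for a factor divided by the same hexamer's frequency in the tag-only sample. Barcoded, bead-captured GST fusions of human transcription factors made in yeast were pooled with that sample and incubated with 200 nmole of a random double-stranded 16-mer DNA library in Tris/NaCl/DTT/glycerol buffer at room temperature for 30 min. Washing, 0.1% formaldehyde crosslinking, proximity ligation, PCR and Illumina NextSeq500 sequencing followed.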
# ELK1 = target: T2, ELK1 (Homo sapiens, UniProt P19419 1-428); details: protein: recombinant; tags: N-terminal GST; dsDNA, one strand shown
# T2 sequence: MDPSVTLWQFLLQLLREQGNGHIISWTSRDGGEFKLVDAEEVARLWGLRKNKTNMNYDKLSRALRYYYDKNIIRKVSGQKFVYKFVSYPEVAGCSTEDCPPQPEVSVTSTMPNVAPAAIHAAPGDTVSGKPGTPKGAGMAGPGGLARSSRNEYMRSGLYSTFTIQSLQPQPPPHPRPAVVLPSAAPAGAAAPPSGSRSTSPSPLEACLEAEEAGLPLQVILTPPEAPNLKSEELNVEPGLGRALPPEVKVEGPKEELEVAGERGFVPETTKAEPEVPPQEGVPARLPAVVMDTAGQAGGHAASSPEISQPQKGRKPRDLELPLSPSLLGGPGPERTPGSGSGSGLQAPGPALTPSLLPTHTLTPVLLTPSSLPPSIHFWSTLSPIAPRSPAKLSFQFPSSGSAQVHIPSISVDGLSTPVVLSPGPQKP
# How it was run: as §1
# GABPA = target: T3, GABPA (Homo sapiens, UniProt Q06546 1-454); details: protein: recombinant; tags: N-terminal GST; dsDNA, one strand shown
# T3 sequence: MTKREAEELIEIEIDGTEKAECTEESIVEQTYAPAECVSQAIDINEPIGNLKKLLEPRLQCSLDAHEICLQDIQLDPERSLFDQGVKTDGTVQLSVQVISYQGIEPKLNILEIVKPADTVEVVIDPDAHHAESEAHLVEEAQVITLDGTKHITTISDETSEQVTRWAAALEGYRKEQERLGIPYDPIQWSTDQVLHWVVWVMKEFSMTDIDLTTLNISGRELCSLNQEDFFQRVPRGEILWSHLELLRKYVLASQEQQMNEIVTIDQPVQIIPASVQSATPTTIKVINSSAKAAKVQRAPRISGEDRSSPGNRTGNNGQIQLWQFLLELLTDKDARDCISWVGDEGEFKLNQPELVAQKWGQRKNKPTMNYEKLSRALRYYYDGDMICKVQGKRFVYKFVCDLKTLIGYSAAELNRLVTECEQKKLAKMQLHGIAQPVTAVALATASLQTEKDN
# How it was run: as §1
# ERG = target: T4, ERG (Homo sapiens, UniProt P11308 1-479); details: protein: recombinant; tags: N-terminal GST; dsDNA, one strand shown
# T4 sequence: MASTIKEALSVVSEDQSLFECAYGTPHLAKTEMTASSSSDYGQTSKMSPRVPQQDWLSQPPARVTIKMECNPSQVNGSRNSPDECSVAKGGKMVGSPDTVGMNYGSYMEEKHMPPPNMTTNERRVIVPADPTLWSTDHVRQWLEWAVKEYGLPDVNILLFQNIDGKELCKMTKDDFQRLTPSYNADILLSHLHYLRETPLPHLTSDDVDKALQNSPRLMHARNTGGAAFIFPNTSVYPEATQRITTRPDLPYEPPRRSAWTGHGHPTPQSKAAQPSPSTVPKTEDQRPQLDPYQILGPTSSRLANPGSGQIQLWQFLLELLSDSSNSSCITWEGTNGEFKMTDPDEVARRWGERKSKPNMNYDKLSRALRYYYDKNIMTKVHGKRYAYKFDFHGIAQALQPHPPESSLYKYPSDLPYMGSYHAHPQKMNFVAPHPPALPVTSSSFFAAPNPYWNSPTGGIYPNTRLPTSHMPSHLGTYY
# How it was run: as §1
# ELF1 = ELF1 (Homo sapiens, UniProt P32519 1-619); details: protein: recombinant; tags: N-terminal GST; dsDNA, one strand shown
# ELF1, sequence (P32519 whole entry): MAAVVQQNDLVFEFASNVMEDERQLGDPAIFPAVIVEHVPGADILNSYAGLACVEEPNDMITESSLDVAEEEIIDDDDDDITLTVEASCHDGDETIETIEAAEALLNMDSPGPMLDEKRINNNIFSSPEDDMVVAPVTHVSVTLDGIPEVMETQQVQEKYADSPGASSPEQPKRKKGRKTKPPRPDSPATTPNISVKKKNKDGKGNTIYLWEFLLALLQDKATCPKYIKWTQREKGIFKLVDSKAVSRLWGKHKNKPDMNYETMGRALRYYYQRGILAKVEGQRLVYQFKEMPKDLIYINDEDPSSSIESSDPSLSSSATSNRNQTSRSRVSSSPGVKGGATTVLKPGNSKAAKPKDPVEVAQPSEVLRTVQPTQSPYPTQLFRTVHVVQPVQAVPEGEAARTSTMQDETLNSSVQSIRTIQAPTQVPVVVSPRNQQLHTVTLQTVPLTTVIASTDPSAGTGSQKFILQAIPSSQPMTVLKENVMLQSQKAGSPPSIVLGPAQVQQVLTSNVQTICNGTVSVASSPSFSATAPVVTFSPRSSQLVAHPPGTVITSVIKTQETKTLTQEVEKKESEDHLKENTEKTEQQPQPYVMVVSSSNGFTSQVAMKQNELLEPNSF
# How it was run: as §1
# EHF = target: T5, EHF (Homo sapiens, UniProt Q9NZC4 1-300); details: protein: recombinant; tags: N-terminal GST; dsDNA, one strand shown
# T5 sequence: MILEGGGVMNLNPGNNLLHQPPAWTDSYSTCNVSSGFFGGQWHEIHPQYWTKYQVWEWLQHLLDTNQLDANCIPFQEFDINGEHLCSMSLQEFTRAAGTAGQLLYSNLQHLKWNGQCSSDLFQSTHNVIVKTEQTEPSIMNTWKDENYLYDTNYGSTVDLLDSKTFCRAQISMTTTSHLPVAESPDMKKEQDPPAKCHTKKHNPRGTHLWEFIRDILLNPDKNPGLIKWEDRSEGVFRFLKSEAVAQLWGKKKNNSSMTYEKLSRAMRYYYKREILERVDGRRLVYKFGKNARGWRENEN
# How it was run: as §1
# SPI1 = SPI1 (Homo sapiens, UniProt P17947 1-270); details: protein: recombinant; tags: N-terminal GST; dsDNA, one strand shown
# How it was run: as §1
# SPIB = SPIB (Homo sapiens, UniProt Q01892 1-262); details: protein: recombinant; tags: N-terminal GST; dsDNA, one strand shown
# SPIB, sequence (Q01892 whole entry): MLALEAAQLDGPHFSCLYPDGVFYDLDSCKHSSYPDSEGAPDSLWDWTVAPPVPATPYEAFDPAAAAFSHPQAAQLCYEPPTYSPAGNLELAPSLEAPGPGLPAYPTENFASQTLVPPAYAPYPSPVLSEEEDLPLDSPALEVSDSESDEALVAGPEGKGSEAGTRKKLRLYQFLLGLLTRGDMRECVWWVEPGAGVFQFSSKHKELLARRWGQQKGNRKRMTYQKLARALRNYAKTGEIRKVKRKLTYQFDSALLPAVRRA
# How it was run: as §1
# ELK3 = target: T6, ELK3 (Homo sapiens, UniProt P41970 1-407); details: protein: recombinant; tags: N-terminal GST; dsDNA, one strand shown
# T6 sequence: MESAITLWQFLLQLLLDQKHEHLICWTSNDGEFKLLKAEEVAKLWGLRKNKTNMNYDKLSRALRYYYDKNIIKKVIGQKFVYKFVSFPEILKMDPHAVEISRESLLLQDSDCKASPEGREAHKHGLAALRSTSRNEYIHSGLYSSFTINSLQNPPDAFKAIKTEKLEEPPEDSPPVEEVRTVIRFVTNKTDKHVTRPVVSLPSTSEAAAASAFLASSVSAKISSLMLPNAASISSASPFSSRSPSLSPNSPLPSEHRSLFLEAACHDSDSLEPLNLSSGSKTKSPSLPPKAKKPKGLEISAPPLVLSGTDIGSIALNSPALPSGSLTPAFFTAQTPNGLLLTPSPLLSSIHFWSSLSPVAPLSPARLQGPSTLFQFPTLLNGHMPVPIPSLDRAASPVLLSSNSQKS
# How it was run: as §1
# FEV = target: T7, FEV (Homo sapiens, UniProt Q99581 1-238); details: protein: recombinant; tags: N-terminal GST; dsDNA, one strand shown
# T7 sequence: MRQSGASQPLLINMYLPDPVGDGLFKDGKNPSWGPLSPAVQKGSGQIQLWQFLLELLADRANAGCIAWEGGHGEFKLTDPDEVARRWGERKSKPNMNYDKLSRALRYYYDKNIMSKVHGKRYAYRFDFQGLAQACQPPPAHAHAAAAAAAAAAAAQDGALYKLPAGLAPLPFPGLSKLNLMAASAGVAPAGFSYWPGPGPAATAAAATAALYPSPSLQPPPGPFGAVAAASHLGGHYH
# How it was run: as §1
# ETV5 = ETV5 (Homo sapiens, UniProt P41161 1-510); details: protein: recombinant; tags: N-terminal GST; dsDNA, one strand shown
# ETV5, sequence (P41161 whole entry): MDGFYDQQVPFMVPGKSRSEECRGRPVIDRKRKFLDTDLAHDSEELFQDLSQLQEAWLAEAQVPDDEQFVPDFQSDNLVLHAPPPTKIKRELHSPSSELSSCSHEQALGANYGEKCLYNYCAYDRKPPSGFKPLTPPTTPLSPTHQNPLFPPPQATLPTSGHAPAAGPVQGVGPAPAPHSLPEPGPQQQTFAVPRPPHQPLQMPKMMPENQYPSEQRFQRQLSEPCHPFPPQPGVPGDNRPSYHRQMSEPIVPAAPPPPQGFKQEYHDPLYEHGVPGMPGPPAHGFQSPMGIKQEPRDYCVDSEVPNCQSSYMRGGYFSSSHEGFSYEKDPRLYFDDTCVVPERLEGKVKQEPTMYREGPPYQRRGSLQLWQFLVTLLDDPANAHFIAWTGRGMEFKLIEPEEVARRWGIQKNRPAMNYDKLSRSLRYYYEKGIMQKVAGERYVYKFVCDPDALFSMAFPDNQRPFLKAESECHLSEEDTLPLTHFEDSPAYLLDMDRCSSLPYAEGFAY
# How it was run: as §1
# HSF1 = HSF1 (Homo sapiens, UniProt Q00613 1-529); details: protein: recombinant; tags: N-terminal GST; chain copies: 3; dsDNA, one strand shown
# HSF1, sequence (Q00613 whole entry): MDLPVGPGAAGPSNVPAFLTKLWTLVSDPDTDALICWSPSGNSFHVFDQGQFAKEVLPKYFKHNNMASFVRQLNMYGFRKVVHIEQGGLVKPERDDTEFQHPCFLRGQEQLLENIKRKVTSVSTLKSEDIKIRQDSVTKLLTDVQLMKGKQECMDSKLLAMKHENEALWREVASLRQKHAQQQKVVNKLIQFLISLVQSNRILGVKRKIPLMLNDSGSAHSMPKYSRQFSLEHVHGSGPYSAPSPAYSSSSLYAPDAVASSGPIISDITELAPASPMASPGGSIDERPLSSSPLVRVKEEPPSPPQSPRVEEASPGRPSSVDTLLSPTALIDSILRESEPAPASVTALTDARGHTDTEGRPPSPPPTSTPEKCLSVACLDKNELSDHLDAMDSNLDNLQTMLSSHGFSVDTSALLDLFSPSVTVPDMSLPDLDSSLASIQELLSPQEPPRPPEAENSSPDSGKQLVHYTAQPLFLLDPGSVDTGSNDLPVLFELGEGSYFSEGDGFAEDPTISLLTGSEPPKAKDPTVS
# How it was run: as §1
# SPIC = target: T8, SPIC (Homo sapiens, UniProt Q8N5J4 1-248); details: protein: recombinant; tags: N-terminal GST; dsDNA, one strand shown
# T8 sequence: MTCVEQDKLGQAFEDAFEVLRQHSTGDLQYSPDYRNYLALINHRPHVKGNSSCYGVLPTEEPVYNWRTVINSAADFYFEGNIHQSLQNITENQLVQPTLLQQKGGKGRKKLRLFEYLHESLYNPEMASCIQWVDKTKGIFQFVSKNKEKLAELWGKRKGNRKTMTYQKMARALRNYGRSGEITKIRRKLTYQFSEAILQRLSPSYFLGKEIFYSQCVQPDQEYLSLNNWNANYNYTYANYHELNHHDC
# How it was run: as §1
# ELF4 = ELF4 (Homo sapiens, UniProt Q99607 1-663); details: protein: recombinant; tags: N-terminal GST; dsDNA, one strand shown
# ELF4, sequence (Q99607 whole entry): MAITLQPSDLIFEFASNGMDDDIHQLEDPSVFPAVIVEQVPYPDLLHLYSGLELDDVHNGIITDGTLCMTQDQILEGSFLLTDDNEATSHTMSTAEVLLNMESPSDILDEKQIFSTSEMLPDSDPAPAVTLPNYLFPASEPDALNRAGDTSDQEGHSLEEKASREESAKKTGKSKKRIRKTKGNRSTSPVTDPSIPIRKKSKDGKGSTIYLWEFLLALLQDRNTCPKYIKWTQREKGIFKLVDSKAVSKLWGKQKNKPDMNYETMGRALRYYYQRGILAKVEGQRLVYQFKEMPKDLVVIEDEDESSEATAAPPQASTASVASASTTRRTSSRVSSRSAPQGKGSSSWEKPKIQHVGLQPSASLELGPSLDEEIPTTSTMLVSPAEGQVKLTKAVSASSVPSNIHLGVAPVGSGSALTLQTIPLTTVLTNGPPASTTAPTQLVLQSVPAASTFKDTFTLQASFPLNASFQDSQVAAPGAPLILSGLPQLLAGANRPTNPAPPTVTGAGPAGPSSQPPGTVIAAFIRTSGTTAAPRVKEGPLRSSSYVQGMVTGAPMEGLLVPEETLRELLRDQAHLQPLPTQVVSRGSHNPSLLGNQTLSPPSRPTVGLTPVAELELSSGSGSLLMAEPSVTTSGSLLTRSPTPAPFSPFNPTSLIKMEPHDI
# How it was run: as §1
# ELK4 = target: T9, ELK4 (Homo sapiens, UniProt P28324-2 1-405); details: protein: recombinant; tags: N-terminal GST; dsDNA, one strand shown
# T9 sequence: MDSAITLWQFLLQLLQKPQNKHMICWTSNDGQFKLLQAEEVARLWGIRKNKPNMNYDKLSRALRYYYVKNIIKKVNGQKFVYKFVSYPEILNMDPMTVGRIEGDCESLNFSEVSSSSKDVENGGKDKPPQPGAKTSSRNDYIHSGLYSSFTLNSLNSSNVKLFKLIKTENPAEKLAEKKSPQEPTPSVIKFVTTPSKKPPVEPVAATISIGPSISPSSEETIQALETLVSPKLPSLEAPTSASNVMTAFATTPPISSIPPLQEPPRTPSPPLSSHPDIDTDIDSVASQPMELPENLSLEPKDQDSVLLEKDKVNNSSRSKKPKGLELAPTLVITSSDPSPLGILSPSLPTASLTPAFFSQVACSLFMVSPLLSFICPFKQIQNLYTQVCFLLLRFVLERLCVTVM
# How it was run: as §1
# ETV2 = target: T10, ETV2 (Homo sapiens, UniProt O00321 1-342); details: protein: recombinant; tags: N-terminal GST; dsDNA, one strand shown
# T10 sequence: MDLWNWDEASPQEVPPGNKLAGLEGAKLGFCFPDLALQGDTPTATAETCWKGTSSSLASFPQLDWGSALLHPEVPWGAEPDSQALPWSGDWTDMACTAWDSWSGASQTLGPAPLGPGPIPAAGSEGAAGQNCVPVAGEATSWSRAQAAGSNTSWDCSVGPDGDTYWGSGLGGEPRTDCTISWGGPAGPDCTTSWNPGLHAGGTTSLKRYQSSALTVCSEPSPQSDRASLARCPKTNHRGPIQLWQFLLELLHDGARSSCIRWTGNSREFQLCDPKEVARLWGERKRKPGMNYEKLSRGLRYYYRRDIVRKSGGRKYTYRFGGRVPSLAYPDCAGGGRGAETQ
# How it was run: as §1
# ELF3 = target: T11, ELF3 (Homo sapiens, UniProt P78545 1-371); details: protein: recombinant; tags: N-terminal GST; dsDNA, one strand shown
# T11 sequence: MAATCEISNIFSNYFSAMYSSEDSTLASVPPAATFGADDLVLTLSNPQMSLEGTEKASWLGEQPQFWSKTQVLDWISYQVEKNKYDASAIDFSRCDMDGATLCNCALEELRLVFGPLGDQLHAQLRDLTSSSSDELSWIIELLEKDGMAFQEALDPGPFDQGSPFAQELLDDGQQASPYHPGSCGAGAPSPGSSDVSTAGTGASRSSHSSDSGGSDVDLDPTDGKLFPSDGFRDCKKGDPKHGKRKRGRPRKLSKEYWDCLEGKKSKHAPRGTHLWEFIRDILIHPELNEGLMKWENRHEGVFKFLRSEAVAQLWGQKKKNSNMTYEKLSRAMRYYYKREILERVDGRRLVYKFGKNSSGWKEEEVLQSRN
# How it was run: as §1
# CRX = CRX (Homo sapiens, UniProt O43186 1-299); details: protein: recombinant; tags: N-terminal GST; dsDNA, one strand shown
# CRX, sequence (O43186 whole entry): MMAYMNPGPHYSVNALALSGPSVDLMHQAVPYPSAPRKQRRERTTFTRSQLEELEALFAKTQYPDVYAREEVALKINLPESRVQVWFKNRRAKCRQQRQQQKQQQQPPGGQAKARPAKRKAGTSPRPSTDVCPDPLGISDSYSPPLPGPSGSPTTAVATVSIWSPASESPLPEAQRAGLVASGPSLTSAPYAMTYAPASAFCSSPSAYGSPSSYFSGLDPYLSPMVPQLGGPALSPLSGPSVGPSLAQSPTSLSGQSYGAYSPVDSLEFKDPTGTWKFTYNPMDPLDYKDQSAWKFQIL
# How it was run: as §1
# ETV1 = ETV1 (Homo sapiens, UniProt P50549 1-477); details: protein: recombinant; tags: N-terminal GST; dsDNA, one strand shown
# ETV1, sequence (P50549 whole entry): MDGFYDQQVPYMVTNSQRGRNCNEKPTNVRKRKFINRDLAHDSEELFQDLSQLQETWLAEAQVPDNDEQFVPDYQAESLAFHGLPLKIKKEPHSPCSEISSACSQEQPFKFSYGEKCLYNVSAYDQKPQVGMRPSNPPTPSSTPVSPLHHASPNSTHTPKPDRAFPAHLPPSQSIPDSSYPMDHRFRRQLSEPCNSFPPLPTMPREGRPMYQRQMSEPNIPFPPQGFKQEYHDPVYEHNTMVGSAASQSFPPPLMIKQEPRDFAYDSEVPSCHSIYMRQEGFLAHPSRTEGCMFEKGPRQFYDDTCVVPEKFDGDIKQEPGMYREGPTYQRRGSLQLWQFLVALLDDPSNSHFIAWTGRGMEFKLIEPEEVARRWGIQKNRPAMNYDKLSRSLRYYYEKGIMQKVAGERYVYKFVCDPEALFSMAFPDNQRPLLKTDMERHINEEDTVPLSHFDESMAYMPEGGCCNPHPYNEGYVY
# How it was run: as §1
sequence,measurement,setting,value
TTAAAA,binding signal,FLI1,"1.19 fold enrichment (6-mer frequency, TF over GST control)"
same,binding signal,ELK1,"1.15 fold enrichment (6-mer frequency, TF over GST control)"
same,binding signal,GABPA,"1.19 fold enrichment (6-mer frequency, TF over GST control)"
same,binding signal,ERG,"1.15 fold enrichment (6-mer frequency, TF over GST control)"
same,binding signal,ELF1,"1.22 fold enrichment (6-mer frequency, TF over GST control)"
same,binding signal,EHF,"1.16 fold enrichment (6-mer frequency, TF over GST control)"
same,binding signal,SPI1,"1.33 fold enrichment (6-mer frequency, TF over GST control)"
same,binding signal,SPIB,"1.23 fold enrichment (6-mer frequency, TF over GST control)"
same,binding signal,ELK3,"1.22 fold enrichment (6-mer frequency, TF over GST control)"
same,binding signal,FEV,"1.16 fold enrichment (6-mer frequency, TF over GST control)"
same,binding signal,ETV5,"1.14 fold enrichment (6-mer frequency, TF over GST control)"
same,binding signal,HSF1,"1.87 fold enrichment (6-mer frequency, TF over GST control)"
same,binding signal,SPIC,"1.28 fold enrichment (6-mer frequency, TF over GST control)"
same,binding signal,ELF4,"1.19 fold enrichment (6-mer frequency, TF over GST control)"
same,binding signal,ELK4,"1.27 fold enrichment (6-mer frequency, TF over GST control)"
same,binding signal,ETV2,"1.25 fold enrichment (6-mer frequency, TF over GST control)"
same,binding signal,ELF3,"1.24 fold enrichment (6-mer frequency, TF over GST control)"
same,binding signal,CRX,"2.69 fold enrichment (6-mer frequency, TF over GST control)"
same,binding signal,ETV1,"1.22 fold enrichment (6-mer frequency, TF over GST control)"
